Most compounds without a hit are left out; they make up all but 11% or so of the library.
PNC inhibitor = High Content Assay for Compounds that inhibit the Assembly of the Perinucleolar Compartment; 140,000 compounds, 3.1% hits; AID 2417, 2010; PC3M PTB-GFP, PNC prevalence imaging, 16 h; stronger effect = lower value; activity change (PNC), negative = inhibition, % at 10 µM;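 active means readout at or below -70, meaning at least 70% loss of cells showing the perinucleolar compartment, a nuclear body marking cancer cells; inconclusive means readout between -30 and a set limit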;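 further: plate controls were DMSO wells for no effect and camptothecin positive control wells for full effect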
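PC3M cells stably expressing PTB-GFP, 750–1000 cells/well, treated 16 h at 37 °C with compound (23 nl of library stock), in duplicate. After paraformaldehyde fixation and Hoechst stain, imaged at 20x; PNC prevalence scored by image analysis.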
HttQ103 aggreg = qHTS Multiplex Assay to Identify Dual Action Probes in a Cell Model of Huntington: Aggregate Formation (GFP); PC12 HttQ103-GFP aggregates, Acumen cytometry, 40 h; Potency, µM (doses to about 46.1 µM), for the others: at the highest dose activity change, negative = inhibition, usual class: inhibitors; 220,000 compounds, 1.1% hits; AID 1688, 2009; active means well fitted curve in the direction sought with a large enough effect; inconclusive means small, poorly fitted or top-dose-only effect, or another doubt; inactive means no such curve, though single readings can be large; an effect the other way counts as inactive or inconclusive; further: potency means the concentration at half of the fitted maximal effect; on the % scale 0 is the no-effect control and ±100 the full control effect; nearly all actives have a fitted effect of over 60% in size
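Aggregate formation scored by laser-scanning cytometer (488 excitation, 500–530 emission) in lysed PC12 cells expressing Q103-GFP after 100 nM tebufenozide induction; library tested in dose series, with ATPLite reagent added in the multiplex.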
HPGD block = qHTS Assay for Inhibitors of HPGD (15-Hydroxyprostaglandin Dehydrogenase); 15-hydroxyprostaglandin dehydrogenase [NAD(+)] (Homo sapiens), P15428; Potency, µM, for inactives: at the top dose activity change, negative = inhibition, most hits filed as inhibitors; AID 894, 2007; purified HPGD, NADH fluorescence kinetic, PGE2 substrate; 150,000 compounds, 4.3% hits; further: potency means the concentration at half of the fitted maximal effect; on the % scale 0 is the no-effect control and ±100 the full control effect
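NADH formation kinetics: reaction with 30 uM PGE2 and 1 mM NAD+ (final), 20 nM enzyme, Tris-HCl pH 8 with Tween 20, after 15 min compound preincubation at room temperature. Fluorescence change, last versus first of five reads.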
GoLoco inh red = qHTS Assay for Inhibitors of RGS12 GoLoco Motif Activity (Red Fluorophore) | Guanine nucleotide-binding protein G(i) subunit alpha-1 (Homo sapiens), P63096 | Gai1:RGS12 GoLoco peptide FP, rhodamine, 10 min | Potency, µM (series often up to 61.6 µM), without a hit: top-dose activity, negative = inhibition, actives largely listed as inhibitors | 230,000 compounds, 0.44% hits; active means well fitted inhibition curve with a large enough effect, not every such curve was filed as active; inactive means no such curve, though single readings can be large or run the other way; further: potency means the concentration at half of the fitted maximal effect; on the % scale 0 is the no-effect control and ±100 the full control effect; nearly all actives have a fitted effect of over 30% in size
Target sequence (P63096 whole entry, looked up): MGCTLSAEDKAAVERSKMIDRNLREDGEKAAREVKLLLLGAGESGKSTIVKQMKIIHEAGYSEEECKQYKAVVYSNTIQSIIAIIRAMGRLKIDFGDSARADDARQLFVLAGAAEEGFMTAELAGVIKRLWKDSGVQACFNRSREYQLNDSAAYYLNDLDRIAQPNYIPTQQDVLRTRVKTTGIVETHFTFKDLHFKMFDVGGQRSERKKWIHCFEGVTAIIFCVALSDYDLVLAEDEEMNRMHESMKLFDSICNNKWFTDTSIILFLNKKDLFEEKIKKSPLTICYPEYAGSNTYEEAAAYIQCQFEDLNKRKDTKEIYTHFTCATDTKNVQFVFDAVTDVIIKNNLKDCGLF
HTT ATP protect = qHTS Multiplex Assay to Identify Dual Action Probes in a Cell Model of Huntington: Cytoprotection (ATP); 230,000 compounds, 0.14% hits; PC12 HTT-Q103 induced, cytoprotection, ATP luminescence, 40 h; Potency, µM (top dose mostly 56.4 µM), without a hit: cytoprotection (ATP increase), actives largely listed as activators; active means well fitted curve in the direction sought with a large enough effect; inconclusive means small, poorly fitted or top-dose-only effect, or another doubt; inactive means no such curve, though single readings can be large; an effect the other way counts as inactive or inconclusive; further: potency means the concentration at half of the fitted maximal effect; % of control where 0% means no effect; nearly all actives have a fitted effect of over 45% in size
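Compounds were screened for protection of PC12 cells against cell death after tebufenozide induction (100 nM final) of mutant Huntingtin exon 1 (Q103) fused to GFP.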
ALDH1A1 inh = qHTS Assay for Inhibitors of Aldehyde Dehydrogenase 1 (ALDH1A1); Aldehyde dehydrogenase 1A1 (Homo sapiens), P00352; AID 1030, 2008; Potency, µM (highest dose often 75.3 µM), for inactives: at the highest dose activity, negative = inhibition, most hits filed as inhibitors; 220,000 compounds, 7.3% hits; Purified ALDH1A1, NADH fluorescence, propionaldehyde substrate;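 further: potency means the concentration at half of the fitted maximal effect; plate controls were no enzyme wells and a reference inhibitor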
Active calls of the source: *; ? = inconclusive; . = no result given; [ ] = remark or other dose. Unless noted, the call rests on the fitted dose curve; in most records, active means well fitted inhibition curve with a large enough effect (not every such curve was filed as active); inconclusive means small, poorly fitted or top-dose-only effect, or another doubt; inactive means no such curve, though single readings can be large or run the other way.

SMILES | PNC inhibitor | HttQ103 aggreg | HPGD block | GoLoco inh red | HTT ATP protect | ALDH1A1 inh
CC(C)(C)c1ccc(-c2n[nH]c(=S)n2/N=C/c2ccncc2)cc1 | -17.0 | -20.1% | 11.2µM* | -5.6% | 13.7%[0.074 µM] | 0.5%
CC1CCN(C2CCN(C(=O)c3ccccc3F)CC2)CC1 | . | -4.6%[9.22 µM] | . | -9.3% | -5.0%[10 µM] | .
C=CCc1cc(C)ccc1OCCn1ccnc1 | 4.0 | -3.4% | -5.1% | 4.6% | -6.5% | ?
CCOC(=O)CSC1=C(C#N)C(c2sccc2C)C(C(C)=O)=C(C)N1 (configuration not stated) | 67.4 | -10.3% | -14.5% | 3.8% | 6.3% | 22.4µM*
CC(=O)Nc1ccc(S(=O)(=O)Nc2nc3ccc([N+](=O)[O-])cc3s2)cc1 | . | 13.0% | . | 9.9% | 38.7%[10 µM] | 14.1µM*
COc1ccc(/C=N/N2CCOCC2)cc1O | -81.5* | -4.2% | -7.9% | 9.0% | . | 3.3%
NC(=O)c1ccc(NC(=O)COC(=O)CC(NC(=O)c2ccccc2Cl)c2ccccc2)cc1 (configuration not stated) | ? | -2.0% | -4.0% | 10.0% | -8.3%[10 µM] | 2.1%
COc1ccc2c(c1)C(=O)[C@H](OC(=O)N[C@H]1CCCc3ccccc31)[C@@H](c1ccc(OC)c(Br)c1)O2 | . | . | -10.4% | -6.3% | 26.2% | ?
O=C(N1CCN(c2ccccn2)CC1)N1c2ccccc2Sc2ccccc21 | -84.0* | ? | -10.0% | -3.5% | -80.4%[10 µM] | 0.7%
Cc1cc(N2C(=O)C(O)=C(C(=O)c3ccc(C)o3)C2c2cccs2)no1 (configuration not stated) | 17.3 | 1.5% | 28.2µM* | 17.3% | -0.7%[0.074 µM] | 22.4µM*
O=C(CCCOc1ccc(Cl)cc1)NCC1CCCO1 (configuration not stated) | -24.6 | 10.8% | 14.1µM* | 2.9% | -8.1% | ?
CCN1CCN(c2nc3c(C)cccn3c(=O)c2/C=C(\C#N)S(=O)(=O)c2ccccc2)CC1 | ? | ? | -11.6% | 9.0% | -10.6%[10 µM] | 22.4µM*
COc1ccc(CCNS(=O)(=O)c2ccccc2)cc1OC | -23.4 | 3.55µM* | -9.7% | -3.4% | -2.7% | -8.0%
O=C(COC(=O)c1ccccc1OCc1ccc(Cl)cc1)NC1CC1 | 8.0 | 15.6% | -10.0% | 18.6% | -1.5% | -3.2%
NC(=S)Nc1cc(Cl)cc(Cl)c1 | . | 3.3%[9.22 µM] | . | 8.1% | 32.0%[10 µM] | .
NC(C(=O)O)(c1ccc(P(=O)(O)O)cc1)C1CC1 (configuration not stated) | . | . | . | 13.8% | -37.1% | 7.0%
O=C(Nc1ccc2c(c1)nc1n2CCSC1)c1ccccc1 | ? | -15.1% | -6.7% | 9.2% | -166.6%[0.074 µM] | 22.4µM*
CN(Cc1ccccc1)S(=O)(=O)c1ccc2c(c1)NC(=O)CC(=O)N2 | -1.8 | 1.6% | -13.1% | 6.3% | 12.4%[10 µM] | ?
O=C(/C=C/NNC(=O)c1ccccc1)c1ccccc1 | ? | 0.7%[9.22 µM] | -28.7% | 1.8% | 15.7% | -8.6%
CCc1ccc(CNC(=O)c2cc3c(C)nc4ccccc4c3o2)cc1 | ? | 10µM* | ? | 1.5% | 25.6%[10 µM] | -10.5%
COc1cccc2c1[C@H](CO)N1[C@H](C#N)[C@@H]3C[C@H](C(=O)O)[C@@H]([C@@H]1C2)N3C | . | . | -1.7% | 7.5%[14.2 µM] | -50.9%[10 µM] | 6.2%[13.5 µM]
COc1ccc(C#CC2C=CC(OC(C)=O)C(COC(C)=O)O2)cc1 (configuration not stated) | . | . | . | . | ? | 0.2%[13.5 µM]
